Shown are actives, neighbours in structure and some others; about 2.8% of the full set was active somewhere.
POLK inh: qHTS for Inhibitors of Polymerase Kappa; Potency, µM (doses to about 107 µM), for inactives: top-dose activity, negative = inhibition, actives largely listed as inhibitors; hit rate 0.53% among 400,000; AID 588579, 2011; purified Pol kappa, fluorescent DNA synthesis assay, 10 min; note: potency is the fitted concentration of half-maximal effect; % is set by controls: 0 for no effect and ±100 for the full control effect
Target sequence (Q9UBT6 whole entry, looked up): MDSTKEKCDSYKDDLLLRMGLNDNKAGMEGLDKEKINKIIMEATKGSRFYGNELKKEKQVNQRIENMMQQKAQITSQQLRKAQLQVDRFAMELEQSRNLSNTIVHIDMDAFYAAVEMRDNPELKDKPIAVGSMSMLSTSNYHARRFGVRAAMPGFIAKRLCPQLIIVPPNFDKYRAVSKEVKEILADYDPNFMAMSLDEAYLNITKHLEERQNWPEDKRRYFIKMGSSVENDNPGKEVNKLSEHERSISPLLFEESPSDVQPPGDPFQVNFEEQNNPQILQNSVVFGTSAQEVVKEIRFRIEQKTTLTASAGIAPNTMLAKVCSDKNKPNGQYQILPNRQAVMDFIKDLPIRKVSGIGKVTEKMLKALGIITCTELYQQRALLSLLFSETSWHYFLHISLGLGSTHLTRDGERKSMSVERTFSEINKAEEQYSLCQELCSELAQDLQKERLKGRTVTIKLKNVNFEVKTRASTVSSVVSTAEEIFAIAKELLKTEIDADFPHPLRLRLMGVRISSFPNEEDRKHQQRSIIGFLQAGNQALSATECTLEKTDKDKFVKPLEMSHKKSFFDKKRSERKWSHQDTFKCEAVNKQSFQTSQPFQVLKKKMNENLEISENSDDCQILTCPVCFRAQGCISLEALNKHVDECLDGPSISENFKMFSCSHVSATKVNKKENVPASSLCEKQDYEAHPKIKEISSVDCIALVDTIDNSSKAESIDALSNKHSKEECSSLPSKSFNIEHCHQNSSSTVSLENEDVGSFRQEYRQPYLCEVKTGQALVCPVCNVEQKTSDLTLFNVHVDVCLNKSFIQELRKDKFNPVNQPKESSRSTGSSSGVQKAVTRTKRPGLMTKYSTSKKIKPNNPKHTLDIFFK
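Pol kappa 10 nM + cpd, 15 min RT; start w/ substrate 50 nM final; fluorescence kinetic read, 0 and 10 min. Neg ctrl: buffer, no enzyme.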
POLB inh: qHTS Assay for Inhibitors of DNA Polymerase Beta; P06746; Pol beta primer extension/strand displacement, fluorescence kinetic; Potency, µM (series often up to 114 µM), without a hit: at the highest dose activity change, negative = inhibition, hits mostly inhibitors; hit rate 1.3% among 340,000; AID 485314, 2010; note: potency is the fitted concentration of half-maximal effect; % is set by controls: 0 for no effect and ±100 for the full control effect
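Pol beta (10 nM) and compounds were preincubated 15 min at room temperature, then 50 nM substrate (final) started primer extension/strand displacement. Reads were taken at 0 and 10 min; concentration-response data were fitted to a four-parameter Hill equation.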
FEN1 inh: qHTS Assay for the Inhibitors of Human Flap endonuclease 1 (FEN1); Recombinant FEN1 flap cleavage, fluorescence, 15 min; hit rate 0.35% among 390,000; P39748; Potency, µM (top dose mostly 114 µM), for inactives: top-dose activity change, negative = inhibition, usual class: inhibitors; AID 588795, 2011; note: potency is the fitted concentration of half-maximal effect; % is set by controls: 0 for no effect and ±100 for the full control effect; nearly all actives have a fitted effect of over 65% in size
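FEN1 at 10 nM, compound pretreatment for 15 min (room temperature), 50 nM final substrate to initiate; endpoint reads at 0 and 15 min; DMSO-only plates used as vehicle background.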
Pol eta inh: qHTS for Inhibitors of Polymerase Eta; AID 588591, 2011; DNA polymerase eta (Homo sapiens), Q9Y253; Potency, µM (titrated, usually from 114 µM), inactives show at the highest dose activity change, negative = inhibition, hits mostly inhibitors; recombinant Pol eta, fluorescent DNA replication assay; hit rate 1.2% among 390,000; note: potency is the fitted concentration of half-maximal effect; % is set by controls: 0 for no effect and ±100 for the full control effect
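Pol eta (10 nM) was preincubated with compounds for 15 min at room temperature, after which fluorescent replication substrate (50 nM final) was added to start the reaction. Fluorescence was read kinetically at 0 and 10 min.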
POLI inh: qHTS for Inhibitors of Polymerase Iota; DNA polymerase iota (Homo sapiens), Q9UNA4; Pol iota fluorescent replication assay, 10 min; Potency, µM (highest dose often 115 µM), without a hit: at the highest dose activity, negative = inhibition, most hits filed as inhibitors; hit rate 1% among 390,000; note: potency is the fitted concentration of half-maximal effect
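Pol iota at 10 nM preincubated 15 min with compounds at room temperature; reaction started with fluorescent substrate, 50 nM final. Fluorescence read kinetically at 0 and 10 min; buffer-only wells as negative control.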
PI5P4K alpha inh: qHTS for Inhibitors of phosphatidylinositol 5-phosphate 4-kinase (PI5P4K); Phosphatidylinositol 5-phosphate 4-kinase type-2 alpha (Homo sapiens), P48426; PI5P4Kalpha enzyme, ADP-Glo luminescence, 60 min; stronger effect = lower value; hit rate 1.2% among 330,000; max response, %; active = max response of -50% or lower; inconclusive = between -30% and -50%; inactive = -30% or higher; note: value at the top dose of about 77 µM; % is set by controls: 0 for no effect and ±100 for the full control effect
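PI5P4Kalpha ADP-Glo assay; 5 microM ATP final; 60 min RT reaction; HEPES pH 7.4/EGTA/CHAPS, 5% DMSO; controls lacking substrate or enzyme; luminescent end-point.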
* hit, by the source's call; ? = inconclusive; . = no result shown; ! = not confirmed by another sample; [ ] = another dose, or the depositor's remark. Unless noted, calls come from the whole dose curve; as a rule, active = well fitted curve in the direction sought with a large enough effect; inconclusive = small, poorly fitted or top-dose-only effect, or another doubt; inactive = no such curve, though single readings can be large; an effect the other way counts as inactive or inconclusive.

SMILES	POLK inh	POLB inh	FEN1 inh	Pol eta inh	POLI inh	PI5P4K alpha inh
Cc1cn2c(N)c(C=C3C=C(Cl)C(=O)C(Cl)=C3)c(=O)nc2s1	-5%	-24%	-1%	?	41%	-78*
COc1ccccc1NC(=S)NCc1ccc2c(c1)OCO2	4%	12%	-1%	-3%	51%	2
COc1cccc(CNC(=O)CCn2c(=O)c3cccn3c3ccc(F)cc32)c1OC	-16%	-1%	13%	-10%	-5%	.
O=C1NC(=O)/C(=C\c2ccc(Br)o2)S1	25µM*	18µM*	?	22µM*	?	?
Cn1cc(C2=C(c3cn(CCCSC(=N)N)c4ccccc34)C(=O)NC2=O)c2ccccc21	4%[60.1 µM]	.	-22%	.	89µM*	.
COc1ccc(Nc2cccccc2=O)cc1	-2%	27%	-10%	-12%	9%	-2
N#C/C(=C\c1cccs1)C(=O)c1ccccc1	-12%	?	5%	-17%	28µM*	-7
O=[N+]([O-])c1ccc(O/N=[N+](\[O-])N2CCCC2)c([N+](=O)[O-])c1	-18%	.	1%	.	?	.
Cc1ccc(-c2cc(C(=O)Nc3ccccc3C)c3ccccc3n2)o1	-8%	10µM*	-1%	?	0%	?
COC(=O)c1cccc(Nc2nn3c(=O)c4cc5c(cc4nc3s2)OCO5)c1	1%	3%	21%	-5%	8%	.
O=C(O)CN1C(=O)C(=O)N(Cc2ccc(Cl)c(Cl)c2)C1=O	-6%	-4%	14%	-13%	32%	-7
O=C1NC(c2ccc(Br)cc2)=N/C1=C/c1ccco1	-5%	?	3%	-7%	23%	-15
CCN(CC)C(=O)c1c[nH]c2ccc(S(=O)(=O)Nc3cc(C)cc(C)c3)cc2c1=O	-13%	0%	2%	?	-3%	0
O=C(N/N=C/c1ccc(N2CCCCC2)o1)C(O)(c1ccccc1)c1ccccc1	.	-10%	.	.	.	.
CNc1ccc(Br)cc(C(=O)/C=C/c2cccc(OC)c2OC)c1=O	-10%	20µM*	9%	2%	.	0
CC(=O)Nc1ccc(S(=O)(=O)Nc2nc3ccccc3nc2Nc2ccc(S(N)(=O)=O)cc2)cc1	-13%	22%	-15%	-7%	155%	-7
O=C(Nc1ccc2oc(-c3ccccc3F)nc2c1)c1ccc([N+](=O)[O-])o1	-6%[60.1 µM]	11µM*	-18%	4%	?	-5
COc1cc(O)c2c(c1)OC(C)(C)CC2=O	-4%	7%	-4%	-3%	-3%	0
O=C(CCC1CCCN(C(=O)c2ccc3cc[nH]c3c2)C1)N1CCN(c2ccccn2)CC1 (centres undefined)	8%	40µM*	-5%	-6%	-4%	0
c1ccc(-c2csc(Nc3ccc4c(c3)OCO4)n2)cc1	.	.	.	.	.	2
Cc1ccc(S(=O)(=O)CCC(=O)Nc2sccc2C(N)=O)cc1	?	.	-4%	28µM*	?	?
CN(C)CCNc1ncnc2oc(-c3ccccc3)c(-c3ccccc3)c12	-5%[60.1 µM]	-4%	?	-16%	?	-10
COc1ccc(-c2coc3c(C(=O)Nc4cccnc4)cccc23)c(C)c1	.	.	.	.	.	-1
CC(C)Oc1ccc(CNC(=O)c2cc3cccc4c3n2CC(C)S4)cc1 (centres undefined)	-2%	-4%	-6%	-19%	20%	.
CCOc1ccc(NC(=O)C(=O)NCCc2csc(-c3ccc(F)cc3)n2)cc1	2%[60.1 µM]	?	-3%	-6%	-6%	.
SMILES	POLK inh	POLB inh	FEN1 inh	Pol eta inh	POLI inh	PI5P4K alpha inh
S=c1[nH]nc(-c2cc3c(s2)-c2ccccc2CC3)o1	-12%	0%	-18%	-16%	1%	-89*
COc1ccc(NC(=O)c2cc3c(s2)-c2c(C)cccc2OC3)cc1Cl	-29%	11µM*	-24%	?	-2%	.
CCc1ccc2nc(NC(=O)c3ccc4c(=O)[nH]c(CN5CCOCC5)nc4c3)sc2c1	-21%	79µM*	-3%	50µM*	?	.
O=S1(=O)N[C@@H](c2ccccc2)COc2cc(Br)ccc21	.	.	.	-25%	.	2
COc1ccc(NC(=O)C2CCCN(C(=O)Nc3ccc(F)cc3)C2)cc1OC (centres undefined)	-17%	44%	9%	1%	-11%	0
Cc1cccc(C(=O)NCc2ccco2)c1	-42%	56µM*	-2%	?	?	-29
O=C(Nc1ccc2c(c1)OCCO2)C1c2ccccc2OCC(=O)N1Cc1cccnc1 (centres undefined)	.	.	.	.	.	0
Cc1c(C(=O)O)sc2nc(/C=C/c3cccc(O)c3)[nH]c(=O)c12	-13%	-2%	?	35µM*	?	-77*
CCN(CC(=O)Nc1c(F)cccc1F)C(=O)/C=C/c1ccc(Br)s1	-7%	.	-5%	-2%	25%	-3
CC1=C(C(=O)O)N2C(=O)C(NC(=O)c3nn(C)cc3Cl)C2SC1 (centres undefined)	-11%	28%	8%	-29%	13%	3
O=C(Cc1ccccc1)N/N=C/c1cc(Br)cc(Br)c1O	-20%	43%	-1%	-1%	-4%	-57*
Clc1ccccc1-c1nc(NCc2cccs2)c2ccccc2n1	32µM*	.	.	.	.	.
Nc1ccc(C(=O)OCCc2ccccc2)cc1	-5%	.	-14%	-1%	1%	17
O=C(CN1C(=O)/C(=C2/SC(=S)N(CCS(=O)(=O)O)C2=O)c2ccccc21)Nc1cccc(Br)c1	?	.	?	?	?	-57*
CCc1ccc(OCC(=O)NNC(=O)c2ccc(NC(=O)C3CC3)cc2)cc1	-8%	32µM*	8%	?	79µM*	0
N=C(N)c1ccc(/C=C/c2ccc(C(=N)N)cc2O)cc1	?	8.9µM*	?	-6%	35µM*	-19
CC1CCCCC1NC(=O)CN1CCC(NC(=O)C(C)(C)C)CC1 (centres undefined)	.	.	.	-5%	.	-5
CC(C)C(=O)NC(C)C(c1cccs1)N1CCN(c2ccccc2)CC1 (centres undefined)	-5%	20µM*	15%	-5%	8%	-2
